Hits are enriched below; roughly 3.5% of the tested compounds scored in any of these assays.
mHTT-CaM PPI inh: mutant huntingtin-calmodulin interaction inhibitors – biochemical, AlphaScreen, primary screen; inhibition, % at 15 µM; hit rate 3.6% among 190,000; AlphaScreen His-mHTT/GST-CaM binding, luminescence; P42858; AID 1671202, 2021;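 also: 0% = both proteins with DMSO and 100% = one protein alone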
Pf apPOL inh: Pf-apPOL inhibitors, biochemical, fluorescence. Recombinant Pf-apPOL, molecular beacon fluorescence, 1.5 h. AID 1794808, 2022. inhibition, % at 10 µM. hit rate 0.25% among 210,000. Plasmodium falciparum apicoplast DNA polymerase (apPOL)
* hit, by the source's call; · = no result given. Rule as the data show it: active = inhibition above about 50%; inactive = the rest.

SMILES | mHTT-CaM PPI inh | Pf apPOL inh
COc1ccc(-c2cc3nc4c(c(=O)n3[nH]2)CN(C(C)=O)CC4)cc1 | 2 | 5
Cc1ccc(NC(=O)Cn2nc(C(F)(F)F)c(Cl)c2C)cc1C | 3 | -2
O=C(NCCCN1CCCC1=O)C(=O)Nc1ccc(Cl)cc1 | -7 | -7
CCn1ccc2sc(C)c(C(=O)N3CCCCC3)c2c1=O | 8 | 0
COc1ccc(OC)c2sc(NC(=O)c3cc(Cl)sc3Cl)nc12 | 0 | 1
O=S(=O)(Nc1ccc2c(c1)OC1(CCCC1)O2)c1ccc2c(c1)Cc1ccccc1-2 | 63* | ·
CCOC(=O)c1cccc(NC(=O)N2CC3CCCN3c3ccccc32)c1 (stereo not drawn) | 78* | 0
CN(CCc1ccccc1)C(=O)CCSCc1ccccc1F | -6 | 40
N#C/C(=C\c1ccc(-c2ccc(Cl)c(Cl)c2)o1)c1[nH]nc(N)c1C#N | 95* | -7
O=C1CC(c2ccc(Cl)c(Cl)c2)CC(O)=C1C=NCCN1CCNCC1 (stereo not drawn) | 59* | -3
Oc1c(C(Nc2ccccn2)c2ccc3c(c2)OCO3)ccc2cccnc12 (stereo not drawn) | 99* | -6
Cc1ccc(Nc2nc(N)nc(CSc3nc4ccccc4[nH]3)n2)cc1 | 28 | 4
COc1ccc(CNc2ccc(F)c(Cl)c2)c(OC)c1OC | 54* | -5
O=C(CN1C(=O)c2ccccc2C1=O)Nc1ccc(Sc2ccc([N+](=O)[O-])cc2)cc1 | 9 | -9
Cc1ccc(NC2=C([N+](=O)[O-])CS(=O)(=O)C2)cc1 | -3 | -5
CCN(CCCNC(=O)c1c(C)cc(=O)oc1C)c1cccc(C)c1 | 64* | -9
O=C1C(=O)N(C(=O)Nc2ccc(F)cc2F)c2ccccc21 | 10 | 15
O=C1C(=O)N(Cc2ccc(Br)cc2)c2ccc([N+](=O)[O-])cc21 | 24 | 2
Cc1[nH]c(C(=O)N2CCC(CC(=O)NCc3ccc(F)cc3)CC2)c(C)c1C | 28 | -4
CCc1ccccc1NC(=O)C1Oc2ccccc2NC1=O (stereo not drawn) | -3 | 0
CC(=O)NC1=NC(=O)/C(=C/c2c(C)n(Cc3ccc(F)cc3)c3ccccc23)S1 | 100* | -3
S=C1NC2(CCCC2)NN1c1ccccc1 | · | 9
Cc1nnc(N2C(=O)C(O)=C(C(=O)c3ccco3)C2c2ccc(Br)cc2)s1 (stereo not drawn) | 22 | -7
CC(=O)Nc1cccc(OCCCNS(=O)(=O)c2ccc(Oc3cccc(Cl)c3C#N)cc2)c1 | · | -5
CCCCC[C@H]1CN(Cc2ccc(OC)cc2)C(=O)[C@@H]1CC(=O)NCc1ccccc1 | 54* | 2
SMILES | mHTT-CaM PPI inh | Pf apPOL inh
CCN1C=C(Cc2ccc(F)cc2)C2=C(C1)C(c1ccc(F)cc1)C(C#N)=C(N)O2 (stereo not drawn) | 85* | -14
CN(C)C=Cc1ccnc(-c2cc(C=CN(C)C)ccn2)c1 | · | 66*
O=C1OCCN1C(=O)[C@H]1[C@H](c2ccc(Cl)cc2)C(c2ccccc2)=NN1c1ccc(Br)cc1 | 65* | -3
Cc1sc2cc(C(=O)N3CCCCC3)[nH]c2c1CN1CCOCC1 | 31 | 4
COC(=O)c1cc(Nc2ccccc2OC)c2cccc(OC)c2n1 | 0 | 0
CNC(=O)N1CCc2[nH]cnc2C1c1ccncc1 (stereo not drawn) | -5 | -2
CC(=O)c1cc2c(cc1NC(=O)c1cc3nc(-c4cccs4)cc(C(F)(F)F)n3n1)OCO2 | 3 | -8
O=C(Nc1cccc(F)c1)C1CC(=O)N(CCc2c[nH]c3ccc(F)cc23)C1 (stereo not drawn) | 18 | -4
CCSC1=C(C#N)C2(CCCC2)C(C#N)=C(N)N1 | 2 | 2
Cc1ccc(C(=O)N2CCC(CCNS(=O)(=O)c3cc(C)c(C)cc3C)CC2)cc1 | 45 | 2
COC(=O)c1ccc(C=C2Oc3c(ccc(O)c3CN3CCCCC3C)C2=O)cc1 (stereo not drawn) | 52* | -28
N#CC1=C(N)Oc2c(C=Nc3ccccc3)ccc(O)c2C1c1ccccc1[N+](=O)[O-] (stereo not drawn) | 100* | -10
COc1ccccc1-n1cnc2cc(NCc3ccc(Cl)cc3)ccc21 | 80* | 0
Fc1ccc(-c2nc(-c3cn(Cc4ccccc4)nn3)no2)cc1 | -10 | -3
Cc1ccc(C2=NN3C(C2)c2ccccc2OC32CCCCC2)o1 (stereo not drawn) | 53* | -6
COc1cc(/C=C2/SC(=Nc3ccc(O)cc3)NC2=O)ccc1O | 31 | -7
Cc1cc(C)cc(OCCNC(=O)COc2ccc3c(c2)OCO3)c1 | 30 | 2
C=CCOc1ccc(C(Nc2ccccn2)c2ccc3cccnc3c2O)cc1 (stereo not drawn) | 99* | 5
O=C(NCC1CCN(c2cc(-c3ccccn3)[nH]n2)CC1)c1ccc2c(c1)OCO2 | 37 | 2
Cc1ccc(NC(=O)C2CC(Cl)=CCC2C(=O)O)cc1[N+](=O)[O-] (stereo not drawn) | -5 | -15
CN(C)c1ccc(C=C2c3cc([N+](=O)[O-])cc([N+](=O)[O-])c3-c3c2cc([N+](=O)[O-])cc3[N+](=O)[O-])cc1 | 44 | -1
